Assay results as given in PubChem BioAssay.
Values joined by “and” are separate entries in the source; they are usually repeats but may differ in a detail not shown here. Equal values may be shown once. Active and inactive are the calls of the source.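 The calls were made as follows, unless noted: active = mean z-score across replicates of 1.96 or higher in either the MELAS or the Rieske mutant cell line; inactive = the rest.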

Assays:
[1] = phospholipid biosynthesis inhibitors in animal cells, primary screen, cell-based, LOPAC library, screen 4 (AID 1347384; call rule not given here); settings: phospholipid biosynthesis inhibition screen, at 10 µM
[2] = survival rescue of mitochondrial mutant cells in low glucose, primary screen, MELAS cybrids, Rieske KO mouse fibroblasts, CellTiter-Glo (AID 1508586);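 also: z relative to plate mean and SD of compound and empty wells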
[3] = biological target: NAD(+) hydrolase SARM1 (Homo sapiens) (UniProt Q6SZW1); experiment: SARM1 TIR NADase inhibitors, cell lysate, NAD-Glo luminescence (AID 1508614;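 active = compound whose remaining NAD level is above about 45 nM, limit read from the data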;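 also: higher remaining NAD means stronger inhibition of SARM1 NADase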); settings: SAM-TIR HEK293T lysate NADase, at 1 µM, stronger effect = higher value
Chain of NAD(+) hydrolase SARM1 (Homo sapiens) (Q6SZW1 whole entry, looked up, the tested form may be a part): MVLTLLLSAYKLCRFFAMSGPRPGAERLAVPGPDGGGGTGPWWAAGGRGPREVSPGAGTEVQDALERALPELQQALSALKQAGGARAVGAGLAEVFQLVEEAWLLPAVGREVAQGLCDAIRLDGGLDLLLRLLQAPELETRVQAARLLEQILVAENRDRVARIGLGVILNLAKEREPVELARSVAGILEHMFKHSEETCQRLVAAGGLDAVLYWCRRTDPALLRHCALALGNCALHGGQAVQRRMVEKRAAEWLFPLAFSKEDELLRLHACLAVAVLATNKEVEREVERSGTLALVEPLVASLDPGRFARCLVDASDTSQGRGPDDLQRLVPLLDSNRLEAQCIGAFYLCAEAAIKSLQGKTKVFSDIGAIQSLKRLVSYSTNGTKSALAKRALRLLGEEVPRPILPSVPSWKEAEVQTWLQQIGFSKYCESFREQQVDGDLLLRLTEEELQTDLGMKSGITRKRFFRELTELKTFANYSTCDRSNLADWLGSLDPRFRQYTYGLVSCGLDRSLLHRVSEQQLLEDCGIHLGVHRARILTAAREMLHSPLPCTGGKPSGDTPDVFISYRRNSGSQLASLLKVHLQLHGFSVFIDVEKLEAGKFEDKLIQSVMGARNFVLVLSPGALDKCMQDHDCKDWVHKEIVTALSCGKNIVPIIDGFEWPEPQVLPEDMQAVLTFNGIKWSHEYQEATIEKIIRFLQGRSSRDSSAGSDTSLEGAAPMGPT

[4] = biological target: Mitogen-activated protein kinase 7 (Homo sapiens) (UniProt Q13164); experiment: ERK5 transactivation activators in reporter cells, primary screen, cell-based, HTS (AID 1508626;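 active = luciferase signal above three times the same-plate solvent-only control wells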;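 also: luciferase driven by Gal4-ERK5 fusion binding five Gal4 sites before minimal TATA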); settings: HeLa Gal4-ERK5 transactivation, 18 h, at 5 µM, stronger effect = higher value
Chain of Mitogen-activated protein kinase 7 (Homo sapiens) (Q13164 whole entry, looked up, the tested form may be a part): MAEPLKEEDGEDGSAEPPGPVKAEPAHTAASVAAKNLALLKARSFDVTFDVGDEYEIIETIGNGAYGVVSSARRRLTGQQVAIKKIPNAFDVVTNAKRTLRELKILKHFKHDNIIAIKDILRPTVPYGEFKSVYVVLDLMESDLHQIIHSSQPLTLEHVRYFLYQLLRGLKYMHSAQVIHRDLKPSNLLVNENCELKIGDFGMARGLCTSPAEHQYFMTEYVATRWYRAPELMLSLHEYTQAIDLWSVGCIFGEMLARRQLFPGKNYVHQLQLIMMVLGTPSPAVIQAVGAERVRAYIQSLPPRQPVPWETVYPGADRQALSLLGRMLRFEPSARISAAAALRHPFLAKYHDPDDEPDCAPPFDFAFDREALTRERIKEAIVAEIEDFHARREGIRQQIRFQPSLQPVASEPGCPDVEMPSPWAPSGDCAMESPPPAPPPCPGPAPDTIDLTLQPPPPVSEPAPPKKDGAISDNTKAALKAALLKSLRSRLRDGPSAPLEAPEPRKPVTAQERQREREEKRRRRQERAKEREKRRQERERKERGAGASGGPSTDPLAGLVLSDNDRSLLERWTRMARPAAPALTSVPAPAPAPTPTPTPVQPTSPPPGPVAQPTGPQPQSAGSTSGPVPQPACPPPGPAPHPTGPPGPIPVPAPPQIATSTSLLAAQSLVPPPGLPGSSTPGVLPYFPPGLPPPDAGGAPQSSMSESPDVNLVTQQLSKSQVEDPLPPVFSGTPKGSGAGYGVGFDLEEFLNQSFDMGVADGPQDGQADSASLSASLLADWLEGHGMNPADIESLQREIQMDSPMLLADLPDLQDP

[5] = viability rescue of complex I mutant cybrids, primary screen, cell-based, galactose medium, ATP luminescence (AID 1645843;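 active = z-score of at least 1.8 in each of two replicates, scored against plate mean and spread of sample wells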;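 also: positive z means more ATP and so rescue of galactose-driven cybrid death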); settings: complex I mutant cybrid cells, 72 h, stronger effect = higher value
[6] = MELAS cybrid survival, CellTiter-Glo 48 h, stronger effect = higher value
[7] = Rieske KO mouse fibroblast survival, CellTiter-Glo 72 h

SMILES | outcome [1] | z-score [2, 6] | z-score [2, 7] | remaining NAD [3] | luciferase signal [4] | z-score [5]
NC(N)=N/N=C/c1c(Cl)cccc1Cl | inactive | -0.136 (inactive) and 1.02 (inactive) | 0.531 and 1.03 | 10 nM (inactive) | 52 AU (inactive) | -0.795 (inactive) and 0.845 (inactive) and -1.38 (inactive)
COC(=O)C1=C(C)NC(C)=C(C(=O)O[C@@H]2CCCN(Cc3ccccc3)C2)[C@@H]1c1cccc([N+](=O)[O-])c1 | – | 0.772 (inactive) | 0.352 | – | – | –
O=C1CC2(CCCC2)CC(=O)N1CCCCN1CCN(c2ncccn2)CC1 | inactive | 0.0234 (inactive) and -0.506 (inactive) and -2.15 (inactive) | -3.18 and -0.781 and 0.669 | 10 nM (inactive) | 112 AU (inactive) | –
CCOC(=O)C1=C(C)NC(C)=C(C(=O)OC)C1c1cccc(Cl)c1Cl (centres undefined) | inactive | -0.244 (inactive) and -0.163 (inactive) and -0.233 (inactive) | -0.0889 and -0.113 and 0.553 | 10 nM (inactive) | – | -1.02 (inactive) and -1.48 (inactive) and 1.76 (inactive)
CN1CCN(C2=Nc3ccccc3Oc3ccc(Cl)cc32)CC1 | inactive | -0.155 (inactive) and 0.0915 (inactive) | -0.224 and 0.0483 | 10 nM (inactive) | 132 AU (inactive) | -0.48 (inactive) and -0.015 (inactive)
CCCCNc1ccc(C(=O)OCCN(C)C)cc1 | inactive | -0.338 (inactive) and -0.454 (inactive) | -0.0172 and -0.0428 | 10 nM (inactive) | 76 AU (inactive) | -0.23 (inactive)
COc1ccc(CN(CCN(C)C)c2ccccn2)cc1 | inactive | 0.327 (inactive) and -0.721 (inactive) | 0.0359 and 0.287 | 18 nM (inactive) | 88 AU (inactive) | -0.145 (inactive) and 0.84 (inactive) and 0.65 (inactive)
Cc1cccc(C)c1OCC(C)N (centres undefined) | inactive | -0.0413 (inactive) and -0.119 (inactive) | -0.286 and -0.0916 | 10 nM (inactive) | 52 AU (inactive) | -0.045 (inactive) and 0.78 (inactive) and -0.055 (inactive)
CNCC(O)c1ccc(O)c(O)c1 (centres undefined) | inactive | – | – | – | – | -1.02 (inactive) and -0.655 (inactive)
CC(=O)O[C@]1(C(C)=O)CC[C@H]2[C@@H]3C=C(Cl)C4=CC(=O)CC[C@]4(C)[C@H]3CC[C@@]21C | – | -0.83 (inactive) | 0.517 | 10 nM (inactive) | 76 AU (inactive) | –
CCN(CC)CCOCCOC(=O)C1(c2ccccc2)CCCC1 | inactive | 0.546 (inactive) | 0.186 | 10 nM (inactive) | 36 AU (inactive) | -0.64 (inactive) and -0.655 (inactive)
O=C1c2cccc3c2[C@H](CCC3)CN1[C@@H]1CN2CCC1CC2 | – | 0.942 (inactive) | 0.737 | – | – | –
O=C1[C@H]2CCCC[C@H]2C(=O)N1CCCCN1CCN(c2nsc3ccccc23)CC1 | – | 1.02 (inactive) | 0.693 | – | – | –
C[N+](C)(C)CCOC(N)=O | inactive | -0.544 (inactive) and -0.486 (inactive) | -1.06 and 1.01 | 12 nM (inactive) | 72 AU (inactive) | 0.575 (inactive) and 0.535 (inactive)
CCN(CC)CCNC(=O)c1cc(Cl)c(N)cc1OC | inactive | -1.13 (inactive) and 0.206 (inactive) and 0.37 (inactive) | -0.268 and 0.0241 and 0.87 | 10 nM (inactive) | 100 AU (inactive) | -0.285 (inactive) and 0.055 (inactive) and 0.595 (inactive)
COc1ccccc1OCC(O)CO (centres undefined) | – | -0.233 (inactive) and 0.795 (inactive) and 1.3e-05 (inactive) | -0.0145 and 0.521 and -0.435 | 10 nM (inactive) | 160 AU (inactive) | 0.37 (inactive)
COc1cc(C(=O)OCCCN2CCCN(CCCOC(=O)c3cc(OC)c(OC)c(OC)c3)CC2)cc(OC)c1OC | inactive | 0.925 (inactive) and 0.274 (inactive) | 0.203 and 0.937 | 10 nM (inactive) | – | -0.89 (inactive) and 0.995 (inactive) and -0.26 (inactive)
CN1CCN(CC(=O)N2c3ccccc3C(=O)Nc3cccnc32)CC1 | inactive | 0.149 (inactive) and -0.644 (inactive) | -0.103 and -0.194 | 10 nM (inactive) | 188 AU (inactive) | 1.01 (inactive) and 0.81 (inactive)
CN(C)C(=O)Oc1cccc([N+](C)(C)C)c1 | inactive | 0.498 (inactive) and -0.72 (inactive) | 0.395 and -0.634 | 10 nM (inactive) | 48 AU (inactive) | 0.53 (inactive) and 0.21 (inactive)
CC(N)C(=O)OC(C)(C)Cc1ccc(Cl)cc1 (centres undefined) | inactive | – | – | 10 nM (inactive) | 92 AU (inactive) | –
NC(N)=NC(=O)Cc1c(Cl)cccc1Cl | inactive | -0.203 (inactive) and -0.668 (inactive) | 0.336 and -1.29 | 10 nM (inactive) | – | -0.06 (inactive) and -0.17 (inactive) and -0.035 (inactive)
Nc1c(Br)cc(Br)cc1CNC1CCC(O)CC1 (centres undefined) | – | -0.0247 (inactive) and 0.738 (inactive) and 0.116 (inactive) | -0.062 and -0.225 and -0.64 | 10 nM (inactive) | 84 AU (inactive) | -0.32 (inactive) and 0.295 (inactive)
CNC1(C)C2CCC(C2)C1(C)C (centres undefined) | inactive | -0.287 (inactive) and -0.243 (inactive) | 0.191 and -0.476 | – | 108 AU (inactive) | 0.26 (inactive) and 0.15 (inactive)
COC(=O)[C@H]1[C@H]2C[C@@H]3c4[nH]c5cc(OC)ccc5c4CCN3C[C@H]2C[C@@H](OC(=O)c2cc(OC)c(OC)c(OC)c2)[C@@H]1OC | inactive | 0.355 (inactive) | 1.28 | 10 nM (inactive) | 64 AU (inactive) | -0.19 (inactive) and -0.39 (inactive)

SMILES | outcome [1] | z-score [2, 6] | z-score [2, 7] | remaining NAD [3] | luciferase signal [4] | z-score [5]
CCO/C([O-])=N/c1c[n+](N2CCOCC2)no1 | – | 0.408 (inactive) and -0.37 (inactive) | 0.123 and -0.771 | 10 nM (inactive) | 56 AU (inactive) | 0.905 (inactive) and 0.425 (inactive)
Brc1c(NC2=NCCN2)ccc2nccnc12 | inactive | -0.224 (inactive) and -0.413 (inactive) | -0.21 and -1.29 | – | – | 0.235 (inactive) and -0.385 (inactive) and -0.11 (inactive)
c1cnc(N2CCN(Cc3ccc4c(c3)OCO4)CC2)nc1 | inactive | -0.549 (inactive) and -0.596 (inactive) | -0.536 and 0.482 | – | – | –
C#CCN(C)Cc1ccccc1 | inactive | -0.298 (inactive) and 0.205 (inactive) | -0.334 and 0.464 | 10 nM (inactive) | 60 AU (inactive) | 0.465 (inactive) and 0.37 (inactive)
COCCc1ccc(OCC(O)CNC(C)C)cc1 (centres undefined) | inactive | -0.374 (inactive) and 0.559 (inactive) and -0.0156 (inactive) | -0.175 and -0.344 and -0.724 | 10 nM (inactive) | 40 AU (inactive) | 0.4 (inactive) and 0.695 (inactive)
O=C1NCC2(CCN(CCc3ccccc3)CC2)O1 | inactive | -0.249 (inactive) and 0.534 (inactive) | -0.174 and -0.0853 | 10 nM (inactive) | 52 AU (inactive) | 0.155 (inactive)
NS(=O)(=O)Cc1noc2ccccc12 | inactive | 0.598 (inactive) and -0.977 (inactive) and -0.661 (inactive) | -0.432 and -0.0491 and -0.914 | – | – | 1.1 (inactive) and -0.005 (inactive) and 0.465 (inactive)
Cc1scc2c1N(C(=O)CN1CCN(C)CC1)c1ccccc1NC2=O | inactive | 0.644 (inactive) and 0.966 (inactive) | 0.467 and 0.592 | 10 nM (inactive) | – | 0.33 (inactive) and 0.02 (inactive) and 0.68 (inactive)
Clc1ccccc1C(c1ccccc1)(c1ccccc1)n1ccnc1 | inactive | -0.333 (inactive) and -0.755 (inactive) | 0.273 and 0.133 | 10 nM (inactive) | 72 AU (inactive) | -1.52 (inactive) and -1.44 (inactive)
Cc1ncc([N+](=O)[O-])n1CC(O)CCl (centres undefined) | – | -0.127 (inactive) and -0.079 (inactive) | -0.152 and -0.097 | 10 nM (inactive) | 36 AU (inactive) | 0.42 (inactive)
CN(C)CCC(c1ccccc1)c1ccccn1 (centres undefined) | inactive | 0.589 (inactive) and -0.102 (inactive) and 0.319 (inactive) | -0.594 and -0.285 and 0.31 | 10 nM (inactive) | 44 AU (inactive) | 0.62 (inactive) and -0.17 (inactive)
CC(C)(C)CC(C)(C)c1ccc(O)c(Cc2ccc(Cl)cc2Cl)c1 | – | – | – | 10 nM (inactive) | 52 AU (inactive) | –
CC(=O)NCCCCCC(=O)O | – | – | – | 10 nM (inactive) | 76 AU (inactive) | –
Cc1c(C(=O)O)c(O)cc2c1C(=O)c1c(O)c([C@@H]3O[C@H](CO)[C@@H](O)[C@H](O)[C@H]3O)c(O)c(O)c1C2=O | – | – | – | – | 52 AU (inactive) | –
Oc1cc(O)c2c(c1)O[C@H](c1ccc(O)c(O)c1)[C@H](O)C2 | – | – | – | – | 20 AU (inactive) | –
C[C@]12CCC(=O)C=C1CC[C@@H]1[C@@H]2[C@@H](O)C[C@@]2(C)[C@H]1CC[C@]2(O)C(=O)COP(=O)(O)O | – | – | – | 10 nM (inactive) | 72 AU (inactive) | –
CCCCCCCCCCCCCCCCCCOCC(O)CO (centres undefined) | – | – | – | – | 152 AU (inactive) | –
CC(=O)OCC(=O)[C@H]1CC[C@H]2[C@@H]3CCC4=CC(=O)CC[C@]4(C)[C@H]3CC[C@]12C | – | – | – | 10 nM (inactive) | 60 AU (inactive) | –
CC(=O)OCC(=O)[C@@]1(O)[C@H](OC(C)=O)C[C@H]2[C@@H]3CCC4=CC(=O)C=C[C@]4(C)[C@@]3(F)[C@@H](O)C[C@@]21C | – | – | – | 10 nM (inactive) | 96 AU (inactive) | –
O=c1[nH]cnc2c1ncn2[C@@H]1O[C@H](CO)[C@@H](O)[C@H]1O | – | – | – | 10 nM (inactive) | 44 AU (inactive) | –
CCc1oc2ccccc2c1C(=O)c1cc(Br)c(O)c(Br)c1 | – | -0.224 (inactive) and 0.135 (inactive) | -0.158 and -0.137 | 10 nM (inactive) | 52 AU (inactive) | -1.42 (inactive)
CC(=O)NS(=O)(=O)c1ccc(N)cc1 | – | -0.241 (inactive) and 0.341 (inactive) | -0.167 and 0.175 | 10 nM (inactive) | 64 AU (inactive) | -0.2 (inactive)
COc1ccc2cc1Oc1ccc(cc1)C[C@H]1c3c(cc4c(c3Oc3cc5c(cc3OC)CCN(C)[C@@H]5C2)OCO4)CCN1C | – | – | – | 10 nM (inactive) | 212 AU (inactive) | –
